Results on three molecules are retold here after PubChem BioAssay (NCATS).

Inconclusive results are not listed. The source made the active and inactive calls. Unless noted, calls follow the shape of the dose curve; as a rule, active = well fitted curve in either direction with a large enough effect (not every such curve was filed as active); inconclusive = small, poorly fitted or top-dose-only effect, or another doubt; inactive = flat fitted curve, though single readings scatter.

For experiment [1], the target named is Lysosomal acid glucosylceramidase (Homo sapiens) (UniProt P04062). Description: Glucocerebrosidase-p2 (AID 348; in the data active = potency below about 10 µM; also: potency is read from the fitted curve at half-maximal effect). Particulars: purified GBA, blue fluorogenic substrate, 40 min. The method, boiled down: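 Normal human glucocerebrosidase (0.2 nM) with blue fluorogenic substrate (80 uM final) in citrate/phosphate pH 5.9 with 10mM sodium taurocholate, 0.01% tween-20; 40 min RT, NaOH/glycine stop; fluorescence Ex 365/Em 440; AC50 from a titration from 0.6 nM upwards.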
Chain of Lysosomal acid glucosylceramidase (Homo sapiens) (P04062 whole entry, looked up): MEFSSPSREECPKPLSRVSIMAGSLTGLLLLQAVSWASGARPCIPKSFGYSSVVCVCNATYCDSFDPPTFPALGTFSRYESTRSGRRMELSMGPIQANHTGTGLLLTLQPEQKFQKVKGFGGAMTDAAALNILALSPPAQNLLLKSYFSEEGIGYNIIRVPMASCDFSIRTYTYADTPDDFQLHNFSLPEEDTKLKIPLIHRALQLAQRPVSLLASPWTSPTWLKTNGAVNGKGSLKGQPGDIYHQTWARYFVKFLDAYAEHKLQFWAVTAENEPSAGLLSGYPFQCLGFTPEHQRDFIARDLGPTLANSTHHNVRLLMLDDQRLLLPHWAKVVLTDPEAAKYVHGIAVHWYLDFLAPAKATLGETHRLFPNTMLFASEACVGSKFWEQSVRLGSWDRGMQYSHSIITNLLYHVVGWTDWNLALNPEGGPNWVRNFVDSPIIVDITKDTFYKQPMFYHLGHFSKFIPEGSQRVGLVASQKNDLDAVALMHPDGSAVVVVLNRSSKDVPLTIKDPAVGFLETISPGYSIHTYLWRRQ

Experiment [2] can be described thus: AP1 Signaling Pathway (AID 357).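 Also: ME-180 reporter cells stimulated with EGF at its EC50 level; % is scaled to controls: 0 for no effect and ±100 for the full control effect.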 Particulars: ME-180 AP-1-bla reporter, EGF-induced, beta-lactamase ratio, 5 h; at 7.69 µM (top of the series) unless noted. In outline:
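In this screen, ME-180 cells in Opti-MEM with 0.5% dialyzed FBS received EC50 EGF and compound titrations for 5 h. AP-1 reporter beta-lactamase was detected via CCF4 ratio, giving AC50 for positive and negative modulators.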

Experiment [3] deals with Cytochrome P450 1A2 (Homo sapiens) (UniProt P05177). Description: p450-cyp1a2 (AID 410; calls by dose curve; also: potency is read from the fitted curve at half-maximal effect;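 as to activity change, negative = inhibition: -100% = full effect of reference inhibitor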). The conditions noted are these: recombinant CYP1A2, luciferin-ME demethylation, luminescence; series mostly up to 57 µM. In outline:
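20nM CYP1A2, 100uM Luciferin-ME (=Km), 100mM KPO4; cpd 10 min RT; +NADPH regen, 60 min RT; stop/detect 20 min; luminescence. Normalized to furafylline 57 uM = full inhibition.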

Experiment [4] in a line: Stat Signaling Pathway (AID 446).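 Also: ME-180 cervical cancer cells given 40 pM IL-6 alongside compound; SIE-controlled beta-lactamase reporter measured as 460/530 nm FRET emission ratio; % is scaled to controls: 0 for no effect and ±100 for the full control effect.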 Particulars: ME-180 SIE beta-lactamase reporter, IL-6 stimulated, 5 h; at 7.69 µM (top of the series) unless noted. The method, boiled down: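 Emission at 460 and 530 nm (excitation 405 nm) reports SIE-controlled beta-lactamase in ME-180 cells. Cells received compound with 40 pM IL-6 for 5 hrs at 37 C; data scaled between 300 pM IL-6 and 125 nM JAK-inhibitor controls.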

Experiment [5] has as its target Glucocorticoid receptor (Homo sapiens) (UniProt P04150). Description: GR-GFP Redistribution (AID 450;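 active = compounds whose dose series gives a full or clear partial fitted curve of increased nuclear translocation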; also: potency is read from the fitted curve at half-maximal effect). Particulars: U2OS GR-GFP nuclear translocation, laser cytometry, 2 h.
The target is the same in experiment [6]. Description: GR-EFC Redistribution (AID 451; calls by dose curve; also: potency is read from the fitted curve at half-maximal effect). Particulars: CHO-K1 GR-EFC translocation, beta-gal luminescence, 2 h. In outline: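 CHO-K1 cells stably expressing nuclear-localized β-gal enzyme acceptor and GR fused C-terminally to the enzyme donor fragment; ligand-driven nuclear translocation restores β-gal by complementation. Compounds titrated up to 46 uM final, 2 h at 37 °C; luminescence read.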

For experiment [7], the target named is Mitogen-activated protein kinase 10 (Mus musculus) (UniProt Q61831). Description: JNK3 AlphaScreen Assay (AID 530).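 Also: kinase came from lysate of stimulated human HepG2 cells; signal reports phosphorylation of biotinylated GST-cJun 1-79 at Ser73 with 10 µM ATP; % is scaled to controls: 0 for no effect and ±100 for the full control effect.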 Particulars: JNK3 lysate, c-Jun phosphorylation; series mostly up to 57.1 µM. In outline:
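Biotinylated GST-cJun(1-79) served as substrate for JNK3 in HepG2 lysates stimulated with IL-1beta and TNF-alpha. ATP was 10 uM final, pH 7.6. Ser73 phosphorylation was quantified by AlphaScreen (680 nm excitation).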
A general note: Bead proximity is the source of the signal in Alpha formats.

Experiment [8] addresses Cytochrome P450 3A4 (Homo sapiens) (UniProt P08684). Description: qHTS Assay for Inhibitors and Substrates of Cytochrome P450 3A4 (AID 884; active = well fitted curve in the direction sought with a large enough effect; an effect the other way counts as inactive or inconclusive; also: potency is read from the fitted curve at half-maximal effect; nearly all actives have a fitted effect of over 50% in size). The conditions noted are these: recombinant CYP3A4, Luciferin-PPXE luminescence; series mostly up to 57.1 µM. The method, boiled down:
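Luminescent readout of luciferin produced by CYP3A4 (20 nM) dealkylation of Luciferin-PPXE, 25 uM (its KM). NADPH-driven reaction ran 60 min at RT after 10 min compound preincubation; data scaled to 57 uM ketoconazole as 100% inhibition.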
For orientation: qHTS replaces the single test concentration by a dilution series.

For experiment [9] the target is unchanged. Description: qHTS Assay for Activators of Cytochrome P450 3A4 (AID 885; active = well fitted curve in the direction sought with a large enough effect; an effect the other way counts as inactive or inconclusive; also: nearly all actives have a fitted effect of over 65% in size). Particulars: recombinant CYP3A4, Luciferin-PPXE luminescence, 60 min; series mostly up to 57.1 µM. The method, boiled down:
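Activators are scored by enhanced luminescence from CYP3A4 conversion of luciferin-PPXE (25uM, equal to KM) to luciferin, after 60 min at RT with an NADPH-regenerating system.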

Experiment [10] has as its target Cytochrome P450 2C19 (Homo sapiens) (UniProt P33261). Description: qHTS Assay for Inhibitors and Substrates of Cytochrome P450 2C19 (AID 899; active = well fitted curve in the direction sought with a large enough effect; an effect the other way counts as inactive or inconclusive; also: potency is read from the fitted curve at half-maximal effect; nearly all actives have a fitted effect of over 60% in size). Particulars: recombinant CYP2C19, luciferin-H EGE luminescence; series mostly up to 57.1 µM. The method, boiled down:
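NADPH-dependent conversion of Luciferin-H EGE (10uM, at KM) by 5nM enzyme in 50mM KPO4, 60 min at 37C following 10 min compound preincubation. Stopped with luciferin detection buffer; luminescence read after 20 min.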

Experiment [11] can be described thus: Confirmation and Secondary Assay for Modulators of Hemoglobin Beta Chain Splicing at IVS2 654 locus (AID 910; active = well fitted curve in the direction sought with a large enough effect; an effect the other way counts as inactive or inconclusive;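 also: per-well total GFP intensity by laser scanning cytometry after 2-day treatment; % of control where 0% means no effect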). Particulars: HeLa EGFP-654 splicing reporter, GFP fluorescence, 48 h; series mostly up to 38.3 µM. In outline:
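HeLa cells stably carrying EGFP interrupted by mutant beta-globin IVS2-654 intron (CMV-driven) were treated with compound for 2 days at 37C; corrected splicing was scored as total peak GFP intensity per well (488 nm excitation, 500-520 nm emission).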

A short description of experiment [12]: qHTS Assay for Identification of Small Molecule Agonists for Hypoxia Response Element Signaling Pathway (AID 914; active = well fitted activation curve with a large enough effect in the signal ratio, with a control signal flat, not every such curve was filed as active; the % refers to the signal ratio; also: % of control where 0% means no effect). The conditions noted are these: ME-180 (cervical carcinoma) HRE-bla reporter, beta-lactamase ratio, CoCl2, 17 h; activation: stronger effect = higher value. In outline: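 HRE-bla ME-180 cells, overnight plating in Opti-MEM with 0.5% dialyzed FBS; cpd titration + EC50 CoCl2, 17 h, 37 degrees Celsius; CCF4 2.5 h RT; 460/530 nm ratio; AC50.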

Experiment [13] in a line: qHTS Assay for Lipid Storage Modulators (AID 1519; calls by dose curve). Particulars: Drosophila S3 cells, BODIPY lipid droplet/cell ratio, laser cytometry, cells loaded with oleic acid; for activity change, negative = inhibition: at 57.5 µM (top of the series). The method, boiled down: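 Cells seeded at 5,000 per well were treated with compounds over a concentration series and loaded with oleic acid (400 uM, as added). Lipid droplet fluorescence (488 nm excitation, 500-530 nm channel) was read by laser-scanning cytometry and normalized to 20 uM Triacsin C.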

Experiment [14] is described as follows: NFAT Signaling Pathway (AID 444).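 Also: carbachol stimulus at about its EC50 of 1 µM final; % is scaled to controls: 0 for no effect and ±100 for the full control effect.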 Particulars: Jurkat NFAT-bla M1, carbachol, beta-lactamase ratio, 5 h; at 7.69 µM (top of the series) unless noted. The method, boiled down: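 Jurkat cells carrying an NFAT-driven β-lactamase reporter and co-transfected muscarinic M1 receptor were treated with compound plus carbachol (1 uM final, an EC50 level) for 5 h at 37 °C. CCF4 loading followed for 1 h at RT; 460/530 nm ratio gave %activity.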

Experiment [15] concerns the target 3',5'-cyclic-AMP phosphodiesterase 4B (Homo sapiens) (UniProt Q07343). Description: qHTS Assay for Inhibitors of PDE-IV (AID 607; active = well fitted activation curve with a large enough effect in the main read-out, with a control signal flat, not every such curve was filed as active; also: % of control where 0% means no effect). Particulars: HEK293 ACTOne CNG channel cells, membrane potential fluorescence; series mostly up to 22.9 µM. The method, boiled down: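 The readout is membrane depolarisation from a cAMP-sensing CNG channel, detected with a potential dye at ex 535/em 590. Cells were HEK293-derived (endogenous PDE-IV) at 1000 cells/well, titrated up to 22.9 uM final.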

Setting [16] is: measured here: cell count channel max response.
Where [17] appears, read: measured here: lipid channel max response.

Chain of Cytochrome P450 1A2 (Homo sapiens) (P05177 whole entry, looked up): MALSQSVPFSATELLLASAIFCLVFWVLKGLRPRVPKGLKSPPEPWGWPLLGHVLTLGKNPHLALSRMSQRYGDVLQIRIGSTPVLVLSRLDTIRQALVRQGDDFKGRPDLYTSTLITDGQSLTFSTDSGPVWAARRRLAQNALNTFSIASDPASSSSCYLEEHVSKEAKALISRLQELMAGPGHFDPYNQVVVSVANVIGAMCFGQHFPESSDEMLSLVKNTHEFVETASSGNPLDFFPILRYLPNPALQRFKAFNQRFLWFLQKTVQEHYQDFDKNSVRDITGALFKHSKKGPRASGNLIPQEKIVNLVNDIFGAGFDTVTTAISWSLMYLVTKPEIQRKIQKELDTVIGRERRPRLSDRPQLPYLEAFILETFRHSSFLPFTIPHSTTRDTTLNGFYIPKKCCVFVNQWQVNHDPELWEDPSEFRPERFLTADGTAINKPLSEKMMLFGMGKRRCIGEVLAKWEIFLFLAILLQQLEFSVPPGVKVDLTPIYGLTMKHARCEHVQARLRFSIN
Chain of Cytochrome P450 3A4 (Homo sapiens) (P08684 whole entry, looked up): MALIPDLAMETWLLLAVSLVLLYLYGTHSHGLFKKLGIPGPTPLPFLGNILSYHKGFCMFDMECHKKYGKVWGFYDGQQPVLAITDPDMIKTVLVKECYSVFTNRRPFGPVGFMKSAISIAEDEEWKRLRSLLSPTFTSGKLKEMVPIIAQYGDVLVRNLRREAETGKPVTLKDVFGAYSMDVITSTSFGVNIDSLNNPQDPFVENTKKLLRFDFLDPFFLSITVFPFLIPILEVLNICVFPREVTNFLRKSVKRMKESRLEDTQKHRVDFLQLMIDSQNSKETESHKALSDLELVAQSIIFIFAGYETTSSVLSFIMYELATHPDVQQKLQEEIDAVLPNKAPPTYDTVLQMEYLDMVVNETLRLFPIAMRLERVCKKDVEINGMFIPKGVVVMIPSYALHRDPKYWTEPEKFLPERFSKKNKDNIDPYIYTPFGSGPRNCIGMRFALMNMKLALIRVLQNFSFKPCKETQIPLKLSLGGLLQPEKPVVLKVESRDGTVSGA
Chain of Glucocorticoid receptor (Homo sapiens) (P04150 whole entry, looked up, the tested form may be a part): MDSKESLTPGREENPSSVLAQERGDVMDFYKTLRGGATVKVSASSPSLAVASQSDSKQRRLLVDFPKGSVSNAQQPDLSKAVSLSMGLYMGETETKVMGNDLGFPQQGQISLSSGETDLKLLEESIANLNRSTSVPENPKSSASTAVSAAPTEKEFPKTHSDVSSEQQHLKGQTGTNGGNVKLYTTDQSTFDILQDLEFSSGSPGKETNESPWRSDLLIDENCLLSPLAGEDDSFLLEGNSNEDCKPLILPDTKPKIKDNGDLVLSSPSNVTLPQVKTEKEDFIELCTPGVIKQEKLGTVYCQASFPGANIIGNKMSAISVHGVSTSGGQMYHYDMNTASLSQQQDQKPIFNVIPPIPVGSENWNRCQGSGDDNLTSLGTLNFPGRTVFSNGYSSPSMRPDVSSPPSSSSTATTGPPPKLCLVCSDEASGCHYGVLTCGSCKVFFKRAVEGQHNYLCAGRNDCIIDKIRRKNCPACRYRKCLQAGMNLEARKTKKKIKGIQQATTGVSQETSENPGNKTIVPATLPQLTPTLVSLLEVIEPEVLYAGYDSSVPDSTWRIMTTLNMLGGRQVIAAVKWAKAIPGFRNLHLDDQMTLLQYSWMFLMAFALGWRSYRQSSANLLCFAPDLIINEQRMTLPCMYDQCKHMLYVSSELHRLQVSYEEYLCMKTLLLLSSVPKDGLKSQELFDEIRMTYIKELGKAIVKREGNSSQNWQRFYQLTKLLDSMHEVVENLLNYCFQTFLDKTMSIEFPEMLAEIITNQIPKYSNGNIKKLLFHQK
Chain of Cytochrome P450 2C19 (Homo sapiens) (P33261 whole entry, looked up): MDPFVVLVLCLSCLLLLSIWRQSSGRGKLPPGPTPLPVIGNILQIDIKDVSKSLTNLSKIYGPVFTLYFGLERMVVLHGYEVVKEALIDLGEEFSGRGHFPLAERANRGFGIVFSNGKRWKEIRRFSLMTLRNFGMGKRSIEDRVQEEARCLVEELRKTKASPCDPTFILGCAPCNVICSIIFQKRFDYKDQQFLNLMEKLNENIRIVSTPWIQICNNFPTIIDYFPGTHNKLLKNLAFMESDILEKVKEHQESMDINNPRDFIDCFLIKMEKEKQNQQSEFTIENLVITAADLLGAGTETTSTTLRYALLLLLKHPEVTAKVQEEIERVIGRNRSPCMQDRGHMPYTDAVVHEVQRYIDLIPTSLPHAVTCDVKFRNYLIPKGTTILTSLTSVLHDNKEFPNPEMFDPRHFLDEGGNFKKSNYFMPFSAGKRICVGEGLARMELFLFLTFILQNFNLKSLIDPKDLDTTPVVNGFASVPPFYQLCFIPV
Chain of 3',5'-cyclic-AMP phosphodiesterase 4B (Homo sapiens) (Q07343 whole entry, looked up): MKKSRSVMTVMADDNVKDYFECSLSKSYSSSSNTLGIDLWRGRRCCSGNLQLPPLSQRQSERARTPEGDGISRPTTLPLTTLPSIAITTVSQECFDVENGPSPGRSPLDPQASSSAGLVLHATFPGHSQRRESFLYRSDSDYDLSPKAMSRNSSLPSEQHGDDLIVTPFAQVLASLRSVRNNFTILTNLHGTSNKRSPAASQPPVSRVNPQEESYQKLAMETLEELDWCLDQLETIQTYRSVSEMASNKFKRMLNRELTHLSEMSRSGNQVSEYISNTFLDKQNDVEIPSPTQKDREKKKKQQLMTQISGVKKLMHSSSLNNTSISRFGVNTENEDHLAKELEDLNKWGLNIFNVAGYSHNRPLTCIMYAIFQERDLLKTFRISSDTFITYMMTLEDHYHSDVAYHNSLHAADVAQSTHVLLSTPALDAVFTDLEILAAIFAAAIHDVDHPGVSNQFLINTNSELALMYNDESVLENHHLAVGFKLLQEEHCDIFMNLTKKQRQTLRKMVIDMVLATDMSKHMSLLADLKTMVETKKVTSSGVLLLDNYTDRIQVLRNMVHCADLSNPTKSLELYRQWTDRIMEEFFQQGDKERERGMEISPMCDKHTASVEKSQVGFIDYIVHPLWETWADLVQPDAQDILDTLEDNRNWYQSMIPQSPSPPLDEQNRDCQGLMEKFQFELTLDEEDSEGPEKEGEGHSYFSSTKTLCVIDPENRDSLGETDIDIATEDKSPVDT

With `COc1ccc2[nH]cc(CCNc3nc(-c4ccoc4)nc4ccccc34)c2c1`, the Potency in experiment [1] was 8.61 µM (active); in experiment [3] it was 0.398 µM (active); in [5], > 46 µM (inactive); in experiment [6] it was > 46 µM (inactive); in experiment [8], 3.16 µM (active); in [10], 1.58 µM (active). In addition, the activity change, negative = inhibition in experiment [2] is -4.09% (inactive); in experiment [13], 9.94% (inactive). Moreover, the activity, negative = inhibition in experiment [4] was -9.95% (inactive). The Potency entry in experiment [7], in experiment [9] and in experiment [11] was “inactive” throughout. In addition, the activation in [12] was -13.1% (inactive). For the same molecule, the max response in experiment [13] (setting [16]) was 6.9%; in experiment [13] (setting [17]) it was 18.2%.

For the molecule `FC(F)(F)c1cc(CN2CCC3(CCNCC3)CC2)cc(C(F)(F)F)c1`, the Potency in experiment [1] is > 11.4 µM (inactive); in experiment [6] it was > 46 µM (inactive). Moreover, the activity change, negative = inhibition in experiment [2] was 3.22% (inactive); in experiment [14], 9.54% (inactive); in experiment [13], -1.92% (inactive). Moreover, the Potency result in experiment [3], in experiment [7], in experiment [15] and in experiment [9] was “inactive” each time. In [4], the activity, negative = inhibition was 1.83% (inactive). Besides, the max response in experiment [13] (setting [16]) is -8.05%; in experiment [13] (setting [17]), -9.72%.

As for `COc1ccc(C(=O)N2CCC3(CCCN(C(=O)Nc4cccc(C#N)c4)C3)CC2)cc1`, the Potency is > 11.4 µM (inactive) in experiment [1], 15.8 µM (active) in experiment [3], > 46 µM (inactive) in experiment [6] and 6.31 µM (active) in [8]. Further, the activity change, negative = inhibition in [2] is -23.2% (inactive); in experiment [14], -8.43% (inactive); in [13] it was 3.86% (inactive). Besides, the Potency entry in experiment [7] and in [9] was “inactive” in each case. Also, the max response in [13] (setting [16]) came to 0.951%; in [13] (setting [17]), 7.45%.
